Sampled rows, rich in hits. Any-hit rate of the full collection: about 4.2%.
DAX1 StAR inh: inhibitors of DAX1 repression of SF-1 activated StAR promoter. hit rate 1.1% among 370,000. HEK293T StAR-luciferase reporter, SF-1/DAX-1 repression relief. inhibition, % at 6.8 µM;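 active = inhibition above the mean over all tested compounds plus 3 SD, cut at about 3.6% in these data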;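 note: higher inhibition means more luminescence from relief of DAX-1 repression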
hcDAF12 agonist: activates DAF-12 receptor from parasite H. contortus; HEK293 hcDAF-12 lit1-tk-luc reporter, luminescence; 0% DMSO, 100% Δ7-dafachronic acid; activation, % at 6.8 µM; hit rate 1.4% among 370,000;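 active = activation above the mean of all tested compounds plus 3 SD, cut at about 5.5% in these data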
SMARCA2 activ: activators of SMARCA2 function | hit rate 1% among 370,000 | MG213 cells, MMTV-luciferase reporter, dexamethasone, overnight | activation, % at 9.1 µM; in the data active = activation above about 7.8%
ssDAF12 agonist: activators of S. stercoralis DAF-12 nuclear receptor. activation, % at 6.8 µM. HEK293 ssDAF-12/GRIP1 lit1-tk-luc reporter, luminescence; % of 3 µM dafachronic acid response. hit rate 1% among 370,000;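 active = activation above the mean over all tested compounds plus 3 SD, cut at about 0.9% in these data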
hgDAF12 agonist: agonists of H. glycines DAF-12 nuclear receptor; HEK293 GAL4-hgDAF12 UAS-luciferase reporter, agonist luminescence; normalized to butyrate control; activation, % at 6.8 µM; hit rate 1.8% among 370,000; AID 687014;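 active = activation above a cutoff set at the mean of all screened compounds plus 3 SD, cut at about 10% in these data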
DAX1 inh confirm: confirmation of human DAX1 (NR0B1) inhibitors; shares compounds with DAX1 StAR inh; HEK293T StAR-promoter luciferase reporter, SF-1/DAX-1 repression; inhibition, % at 6.8 µM; hit rate 87% among 2,400;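 active = inhibition above the average of every tested compound plus 3 SD, cut at about 3.8% in these data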;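 note: active compounds raise luminescence by relieving repression of the StAR reporter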
Target sequence (P51843 whole entry, looked up): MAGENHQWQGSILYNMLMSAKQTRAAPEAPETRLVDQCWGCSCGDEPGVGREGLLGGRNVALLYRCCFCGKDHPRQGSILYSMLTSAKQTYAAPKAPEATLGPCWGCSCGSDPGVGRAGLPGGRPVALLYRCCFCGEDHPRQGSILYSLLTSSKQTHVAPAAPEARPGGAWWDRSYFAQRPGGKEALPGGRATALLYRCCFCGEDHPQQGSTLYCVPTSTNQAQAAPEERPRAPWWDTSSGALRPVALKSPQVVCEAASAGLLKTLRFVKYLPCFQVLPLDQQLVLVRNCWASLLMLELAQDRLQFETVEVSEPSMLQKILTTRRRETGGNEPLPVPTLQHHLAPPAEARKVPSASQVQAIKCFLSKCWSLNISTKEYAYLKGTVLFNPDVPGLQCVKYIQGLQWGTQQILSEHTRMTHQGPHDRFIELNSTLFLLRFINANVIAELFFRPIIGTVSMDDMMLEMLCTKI
SF1 mutant ctr: counter-screen for DAX1 inhibitors: nonselective inhibitors with SF-1 AF2 mutant. HEK293 StAR-luciferase, luminescence. hit rate 78% among 2,400. shares compounds with DAX1 StAR inh. AID 652136. inhibition, % at 6.8 µM;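 active = inhibition above the mean of all tested compounds plus 3 SD, cut at about 3% in these data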
Each line names hits and unclear results; the compound was inactive in the other large screens (follow-up assays come after a bar, where shown).

O=C(Nc1ccccc1)Nc1ccc(F)c([N+](=O)[O-])c1	none
COC(=O)[C@]12C[C@H](CC(=O)NCc3cccs3)C(=O)N(Cc3cccc4ccccc34)C1=C[C@H](COCc1ccccc1)O[C@@H]2C	none
Cc1ccc(C(=O)CN2C(=O)NC3(CCCCCC3)C2=O)c(C)c1	DAX1 StAR inh 5.5 | DAX1 inh confirm 4.2 | SF1 mutant ctr 3.8
CC(CN1CCCCC1)C(=O)NN (stereo unspecified)	none
CSc1ccccc1NC(=O)CN(C)Cc1ccc(Br)cc1	none
O=C(c1ccncc1)N(c1ccc(N2CCOCC2)cc1)C(c1ccccc1)c1nc2ccccc2[nH]1 (stereo unspecified)	DAX1 StAR inh 5.3, hcDAF12 agonist 6.2, hgDAF12 agonist 13 | DAX1 inh confirm 7.7 | SF1 mutant ctr 4.9
CCc1ccc(C2=NN(C(=O)OC)C(O)(C(F)(F)F)C2)cc1 (stereo unspecified)	DAX1 StAR inh 6.6, hcDAF12 agonist 6.0, ssDAF12 agonist 1.0 | DAX1 inh confirm 12 | SF1 mutant ctr 5.4
CCOC(=O)N1N=C(c2ccccc2)CC1(O)C(C)(F)F (stereo unspecified)	none
COc1ccc(/C=C2\Sc3ccc(C(=O)NCCCN4CCCC4)cc3N(C)C2=O)cc1OC	DAX1 StAR inh 4.6 | DAX1 inh confirm 6.0 | SF1 mutant ctr inactive
CCOC(=O)C(NC(=O)Nc1ccc(Cl)cn1)(Oc1ccc(F)cc1)C(F)(F)F (stereo unspecified)	DAX1 StAR inh 4.8 | DAX1 inh confirm 4.0 | SF1 mutant ctr 3.2
COc1cccc(C(=O)/C=C/Nc2cc(C)ccc2O)c1	none
COC(=O)C1CN(Cc2cn(CCC3OCCO3)nn2)CCS(=O)(=O)N1Cc1ccccc1 (stereo unspecified)	none
O=C(c1[nH]ncc1-c1ccccc1)C1CO1 (stereo unspecified)	none
CN(C)S(=O)(=O)c1ccc(C(=O)NCC2(N3CCCCC3)CCCCC2)cc1	DAX1 StAR inh 6.0 | DAX1 inh confirm 8.5 | SF1 mutant ctr 3.3
Cc1cc(C(=O)COC(=O)c2ccc(O)cc2O)c(C)n1C(C)C	DAX1 StAR inh 7.3, hgDAF12 agonist 12 | DAX1 inh confirm 9.8 | SF1 mutant ctr 5.0
Cc1ccnc(NC(=O)c2ccc(C(=O)c3ccccc3)cc2)c1	DAX1 StAR inh 9.1 | DAX1 inh confirm 11 | SF1 mutant ctr 3.2
Cc1ccsc1C(=O)NNC(=O)C1CCCCC1C(=O)O (stereo unspecified)	DAX1 StAR inh 6.2, hgDAF12 agonist 16 | DAX1 inh confirm 4.0 | SF1 mutant ctr inactive
Cc1ccnc(NC(=O)CCNC(=O)c2ccc(Cl)cc2)c1	DAX1 StAR inh 5.1, hgDAF12 agonist 11 | DAX1 inh confirm 14 | SF1 mutant ctr 7.0
Cc1n[nH]c(C)c1NC(=O)CN1CCN(S(=O)(=O)c2ccc(C(F)(F)F)cc2)CC1	DAX1 StAR inh 4.6 | DAX1 inh confirm inactive | SF1 mutant ctr 5.2
CCc1nnc(NS(=O)(=O)c2ccc(NC(=O)c3cccc(Br)c3)cc2)s1	DAX1 StAR inh 4.5 | DAX1 inh confirm inactive | SF1 mutant ctr inactive
COc1ccc(N=C2C(=S)N(c3ccc(OC)cc3)C(=NS(=O)(=O)c3ccccc3)N2c2ccccc2)cc1	DAX1 StAR inh 8.2, hgDAF12 agonist 13 | DAX1 inh confirm inactive | SF1 mutant ctr 4.2
CC(C)(c1ccccc1)c1ccc(OCc2ccc(C(=O)O)o2)cc1	DAX1 StAR inh 11 | DAX1 inh confirm 5.3 | SF1 mutant ctr 4.9
COc1ccc(C=NNC(=O)c2ccncc2)cc1	none
Cc1ccc2nc(-c3ccc(Cl)cc3)c(Cc3ccccc3C(F)(F)F)n2c1	DAX1 StAR inh 7.7, hgDAF12 agonist 12 | DAX1 inh confirm 3.7 | SF1 mutant ctr 3.7
CCC(=O)NCCc1nc2cc(NC(=O)c3ccccc3OC)ccc2n1C	none
O=C(NCCc1ccc(F)cc1)c1ccc([N+](=O)[O-])cc1	DAX1 StAR inh 6.7 | DAX1 inh confirm 7.3 | SF1 mutant ctr 3.9
c1ccc(C(Nc2cccnc2)c2ccccc2)cc1	none
c1ccc(-c2nnc3sc(C4CCCCC4)nn23)cc1	none
COc1cccc(NC(=O)Nc2cc(C(=O)O)ccc2C)c1	none
COc1ccc(C(=O)OCCN2CCN(C3CN(Cc4cn(Cc5ccccc5C(F)(F)F)nn4)S(=O)(=O)C3)CC2)cc1OC (stereo unspecified)	none
CN(C)S(=O)(=O)c1cccc(C(=O)N/N=C\c2ccccc2[N+](=O)[O-])c1	DAX1 StAR inh 6.9, hgDAF12 agonist 11 | DAX1 inh confirm 12 | SF1 mutant ctr 9.7
O=C(NCCC1=CCCCC1)c1ccc(F)cc1	DAX1 StAR inh 6.4, hgDAF12 agonist 11 | DAX1 inh confirm 18 | SF1 mutant ctr 6.3
CCOC(=O)c1csc(NC(=O)C2=COCCO2)n1	DAX1 StAR inh 7.0 | DAX1 inh confirm 9.0 | SF1 mutant ctr 7.1
CC(=O)c1ccc([C@H](O)[C@H](C)C(=O)N(C)c2ccccc2)cc1	none
CCN1CCN(c2cc(C)c3cc(NC(=O)c4ccc5c(c4)OCO5)ccc3n2)CC1	none
COc1ccc(-c2cc3nc4c(c(=O)n3[nH]2)CCC4)cc1	none
Cc1ccc(-n2c(SCC(=O)c3ccccc3Cl)nnc2-c2cnccn2)cc1	none
CCN1CCN(Cc2ccc(NC(=O)Nc3ccccc3Cl)cc2)CC1	DAX1 StAR inh 5.4, hgDAF12 agonist 11 | DAX1 inh confirm 11 | SF1 mutant ctr 8.6
CC(=NNc1nc2ccccc2o1)c1ncccn1	none
Cc1cc(NC(=O)NC(=O)c2ccccc2F)no1	DAX1 StAR inh 5.2 | DAX1 inh confirm 8.7 | SF1 mutant ctr inactive
Cc1cc2c(cc1C)-n1nnnc1C(N1CCN(c3ccccc3F)CC1)C(=O)N2 (stereo unspecified)	none
c1ccc(C2=NNC(=NC3CC3)SC2)cc1	DAX1 StAR inh 6.8, hgDAF12 agonist 12 | DAX1 inh confirm 5.3 | SF1 mutant ctr inactive
Cn1c(=O)cc(OCCCC(=O)Nc2cc(Br)ccn2)c2ccccc21	none (no result: DAX1 StAR inh, SMARCA2 activ)
O=C(CCNC(=O)c1ccc(Cl)cc1)NCCC1=CCCCC1	DAX1 StAR inh 5.4 | DAX1 inh confirm 5.8 | SF1 mutant ctr 5.8
Cc1ccccc1OCC(=O)N/N=C/c1cn(Cc2ccccc2)c2ccccc12	none
CC(C)(C)c1csc(NC(=O)C2=COCCO2)n1	DAX1 StAR inh 6.6, hgDAF12 agonist 12 | DAX1 inh confirm 8.2 | SF1 mutant ctr 5.3
Cc1ccc(NC(=O)c2ccc(OCC3CCCO3)cc2)nc1 (stereo unspecified)	DAX1 StAR inh 8.3, hgDAF12 agonist 12 | DAX1 inh confirm 6.7 | SF1 mutant ctr 3.3
CCOC(OCC)P(=O)(CNC(c1ccccc1)(c1ccccc1)c1ccccc1)OCC (stereo unspecified)	none
